# Assay results from the supplement of paper PMC10941209.
# A number with no mark means an inactive call.
# Tested on: Toxoplasma gondii RH 2F1 tachyzoites (intracellular in HFF)
# Test: parasite survival relative to DMSO control; higher = less antiparasitic activity, active = 20 or less
# Details: 1 µM; 72 h
# Description: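 Primary single-dose screen of the MMV Pandemic Response Box at 1 uM against T. gondii RH-2F1 (beta-galactosidase) tachyzoites in HFF cells, 72 h at 37 C. Parasite growth read by CPRG absorbance at 570 nm and normalised to DMSO-treated infected controls (% survival); pyrimethamine was the reference drug. The paper calls at least 80% inhibition a hit.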
row,Structure (SMILES),parasite survival
1,CC(C)N(c1cc(-c2ccccc2)sc1C(=O)O)C(=O)[C@H]1CC[C@H](C)CC1,65%
2,Nc1nc(=O)[nH]cc1F,51.9%
3,CC(C)(C)c1cccc(-c2nc3cc(C(=N)N)ccc3[nH]2)c1O,50.5%
4,O=C(Nc1nnc(-c2ccc(Cl)cc2)o1)c1ccc(F)cc1,41.1%
5,OCCCCn1cnc2c(O)nc(NCc3ccc(Cl)c(Cl)c3)nc21,59.7%
6,COc1ccc(NC(=O)c2cc3ccccn3n2)cc1,44.5%
7,NC(=O)c1ccc(I)c([N+](=O)[O-])c1,59.1%
8,NC(=O)c1cnc2ccc(S(=O)(=O)c3ccccc3)cc2c1Nc1ccc(O)cc1,43%
9,CCC(C)n1ncn(-c2ccc(N3CCN(c4ccc(OCC5COC(Cn6cncn6)(c6ccc(Cl)cc6Cl)O5)cc4)CC3)cc2)c1=O (stereo not given),3.93% (active)
10,CCc1ccccc1OCCN1CCCCCC1,47.2%
11,C[C@H]1COc2c(N3CCN(C)CC3)c(F)cc3c(=O)c(C(=O)O)cn1c23,51.4%
12,O=C(Nc1cccc(C2=NCCN2)c1)c1ccc(-c2ccc(C(=O)Nc3cccc(C4=NCCN4)c3)cc2)cc1,22.1%
13,Cc1nc(-c2ccc(C3N(C)c4ccc(F)cc4C(=O)N3c3ccccc3)s2)cs1 (stereo not given),59.2%
14,CCc1nc(N)nc(N)c1C#CCc1ccccc1,5.77% (active)
15,Cn1c2ccccc2c(=O)c2c(O)cccc21,49.5%
16,C=C(C)n1c(=O)n(Cc2ccccc2C)c2ccccc21,44.5%
17,NC(=O)c1nccn([C@@H]2O[C@H](CO)[C@@H](O)[C@H]2O)c1=O,59.3%
18,O=C1c2cccc3cccc(c23)C(=O)N1CC1CO1 (stereo not given),51.9%
19,COc1ccc(CNC(=O)C(NS(=O)(=O)c2ccc3nc(C)sc3c2)C(C)C)cc1 (stereo not given),56.4%
20,O=C(CCCC(F)(F)F)N1CCC(c2nc(-c3nccs3)no2)CC1,68%

row,Structure (SMILES),parasite survival
1,CC(C)c1ccc(COc2cccc(-c3cc([S+](C)[O-])c(C#N)c(=O)[nH]3)c2)cc1 (stereo not given),13.2% (active)
2,O=C(O)c1ccc(-n2nc(-c3ccccc3O)nc2-c2ccccc2O)cc1,25.7%
3,O=C(CCc1ccc2c(c1)OCO2)NCc1ccc(-c2ccccc2F)cc1,54.9%
4,CCN1CCN(Cc2nc3ccc([N+](=O)[O-])cc3c(=O)n2-c2ccccc2F)CC1,59.6%
5,CC1=C(/C=C/C(C)=C/C=C/C(C)=C/C(=O)Nc2ccc(O)cc2)C(C)(C)CCC1,35.7%
6,Cc1nc2ccc(Oc3ccccc3)cc2c2c1CCN2CCc1ccccc1,8.56% (active)
7,C[C@@H](c1nc(-c2ccc(C#N)cc2)cs1)[C@](O)(Cn1cncn1)c1ccc(F)cc1F,62.9%
8,CN1C(=O)C(c2ccccc2)C(=O)N(c2ccccc2)c2cc(C(F)(F)F)ccc21 (stereo not given),79.5%
9,O=C(NCc1ncc(C(F)(F)F)cc1Cl)c1c(Cl)cccc1Cl,45.4%
10,CN1CCN(Cc2ccc(-c3cnc4[nH]cc(-c5ccc6[nH]ccc6c5)c4c3)cc2)CC1,7.23% (active)
11,CCOC(=O)N[C@@H]1CC[C@@H]2[C@@H](C1)C[C@H]1C(=O)O[C@H](C)[C@H]1[C@H]2/C=C/c1ccc(-c2cccc(F)c2)cn1,23%
12,NC(=O)c1[nH]c2ccc(S(N)(=O)=O)cc2c1-c1ccccc1,72.1%
13,Nc1c(C(=O)NCc2ccco2)c2nc3ccccc3nc2n1CCN1CCCCC1,37%
14,CN(C/C=C/C#CC(C)(C)C)Cc1cccc2ccccc12,41.6%
15,O=C(Nc1nnc(-c2ccccc2)o1)c1ccc(F)cc1,52.8%
16,CCOc1noc2cc(OCCC3CCN(c4ccc(C)nn4)CC3)ccc12,45%
17,CS(=O)(=O)c1ccc(Oc2ccc(Cl)cc2)cc1,54.5%
18,Cc1onc(-c2ccccc2Cl)c1C(=O)N[C@@H]1C(=O)N2[C@@H]1SC(C)(C)[C@@H]2C(=O)O,50.5%
19,COc1cc(C(C(=O)NC2CCCCC2)N(C(=O)Cc2c[nH]c3ccccc23)c2ccc(C(C)C)cc2)cc(OC)c1OC (stereo not given),46.5%
20,CN(C)CCNC(=O)c1cccc2cccnc12,62%
